Reference: PubChem BioAssay (NCATS)
Results filed as inconclusive are left out. Values without a mark were called inactive. Activity calls are given as the source filed them. Calls follow the shape of the dose curve; as a rule, active = well fitted inhibition curve with a large enough effect; inconclusive = small, poorly fitted or top-dose-only effect; inactive = no such curve, though single readings can be large or run the other way.
Potency is read from the fitted curve at half-maximal effect.

Experiment: BET inhibitor-based combinations targeting novel dependencies in MECOM-rearranged (r) AML: HNT-34 cell line (AID 2202234); also: nearly all actives have a fitted effect of over 35% in size;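 as to viability (% of control): plate controls were vehicle wells for no effect and cell-free wells for full effect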
Conditions: HNT-34 AML viability, CellTiter-Glo luminescence, 48 h; series mostly up to 46 µM; viability (% of control): at the top concentration
Description: Ecotropic viral insertion site 1 (EVI1) is located on chromosome 3q26.2 as part of the MECOM (MDS and EVI1 complex) locus. Under normal hematopoiesis, EVI1 is a regulator of hematopoietic stem cell maintenance and self-renewal and EVI1 levels decrease as the cells differentiate. In approximately 5-10% of de novo acute myeloid leukemia (AML) EVI1 is aberrantly expressed, including Chromosomal inv(3)(q21;q26.2) or t(3;3)(q21;q26.2) alterations (MECOM-r) that account for about 50% of AML with EVI1 overexpression 31. AMLs with high levels of EVI1 have a poor prognosis and an overall survival time averaging between 10-14 months. EVI1 overexpression confers resistance in leukemia cells, highlighting the need to develop new targeted therapies for EVI1 overexpressing AMLs. Here, we performed an unbiased chemical drug screening by evaluating the single agent activity of a collection of 2,480 oncology-focused, approved and investigational drugs (NCATS Mechanism Interrogation Plates, MIPE v5.0) against a panel of seven AML cell lines. These included four MECOM-r cell-lines (AML-191, AML-194, UCSD-AML1 and HNT-34) and three non-MECOM-r AMLs (MV4-11, OCI-AML3 and SET-2). Exploiting the mechanistic redundancy built in the library, we identified target-level sensitivities in MECOM-r AML cells and relative activity as compared to other AML subtypes.
A collection of 2480 mechanistically annotated dugs (MIPE v5.0) was used to screen four 3q26.2 rearranged AML cell lines and three non-3q26.2 rearranged AML cell lines. This library purposely exploits redundancy by including multiple inhibitors of key onco-targets, while simultaneously encompassing mechanistic diversity, targeting more than 800 distinct mechanisms of action. Briefly, cells were seeded in 5 uL of growth media using a Multidrop Combi dispenser into 1536 well white polystyrene tissue culture treated plates (Corning) at a density of 500cells/well. For each cell-line, for each of the 2480 drugs in MIPE v5.0 library, an 11-point dose curve was generated via a 1536 pin-tool. Plates were incubated for 48 hr at standard incubator conditions, covered by a stainless steel gasketed lid to prevent evaporation. Cell viability was determined by luminescence based, Cell Titer Glo assay (Promega). In detail, 3 uL of Cell Titer Glo were added to each well and plates were incubated at room temperature for 15 min with a stainless-steel lid in place. Luminescence readings were taken using a Viewlux (PerkinElmer) with a 2 s exposure time per plate. Compound dose-response curves were normalized to DMSO and empty well controls on each plate. Quantitative drug activity data from dose-response curves was determined utilizing area Under the Curve (AUC) and Z-transformed AUC (Z-AUC, a mean-centering transformation applied to each individual cell-line screened).
In the case of `O=C1C[C@@H](c2ccc(O)cc2)Oc2cc(O)cc(O)c21`, the “viability (% of control)” value is reported as 108%. In the case of `CCCOc1ccc(C(=O)OCCN(CC)CC)cc1N`, the “viability (% of control)” value is reported as 90.5%. In the case of `Cc1cc(=O)oc2cc(O)ccc12`, the “viability (% of control)” value is reported as 106%. In the case of `O=C(Nc1ccc2[nH]nc(-c3ccncc3)c2c1)[C@@H]1CCN(CC(=O)N2CCN(c3ccc(-c4ncccn4)cc3)CC2)C1`, the Potency is reported as 1.05 µM (active). For `O=C(c1cncc(Br)c1)N1CCC(N2CCCC2)CC1`, the “viability (% of control)” value was 99.9%. With `NC(=O)c1ccc2[nH]ccc2c1` the “viability (% of control)” value was 99.6%. For `Clc1ccc(COC(Cn2ccnc2)c2ccc(Cl)cc2Cl)c(Cl)c1` (stereo not given), the Potency was 16.6 µM (active). For `C[C@@H](N)C1CCC(C(=O)Nc2ccncc2)CC1` (stereo not given in full), the “viability (% of control)” value was 73.2%. With `C[C@]12CC[C@@H]3c4ccc(O)cc4CC[C@H]3[C@@H]1CC[C@@H]2O` the Potency was 20.9 µM (active). For `CC(C)C[C@H](NC(=O)CNC(=O)c1cc(Cl)ccc1Cl)B1OC(=O)CC(CC(=O)O)(C(=O)O)O1` (stereo not given in full), the Potency was 0.132 µM (active). In the case of `Cc1cc(Nc2cc(N3CCN(C)CC3)nc(/C=C/c3ccccc3)n2)n[nH]1`, the Potency is reported as 0.525 µM (active). With `COc1cccc2c1C(=O)c1c(O)c3c(c(O)c1C2=O)C[C@@](O)(C(=O)CO)C[C@@H]3O[C@H]1C[C@H](N)[C@@H](O)[C@H](C)O1` the Potency was 0.263 µM (active). For `COC(=O)N1CCN(Cc2cccc(NC(=O)Nc3ccc(C)nc3)c2F)CC1`, the “viability (% of control)” value was 95.2%. In the case of `CC(C)=CC[C@@H](O)C1=CC(=O)c2c(O)ccc(O)c2C1=O`, the Potency is reported as 9.34 µM (active). With `CC(C)(N)c1ccc(-c2nc3ccccc3nc2-c2ccccc2)cc1` the Potency was 16.6 µM (active). In the case of `CN1CCN2c3ncccc3Cc3ccccc3C2C1` (stereo not given), the “viability (% of control)” value is reported as 105%. With `CN[C@H](CC(C)C)C(=O)N[C@H]1C(=O)N[C@@H](CC(N)=O)C(=O)N[C@H]2C(=O)N[C@H]3C(=O)N[C@H](C(=O)N[C@H](C(=O)O)c4cc(O)cc(O)c4-c4cc3ccc4O)[C@H](O)c3ccc(c(Cl)c3)Oc3cc2cc(c3O[C@@H]2O[C@H](CO)[C@@H](O)[C@H](O)[C@H]2O[C@H]2C[C@](C)(N)[C@H](O)[C@H](C)O2)Oc2ccc(cc2Cl)[C@H]1O` the “viability (% of control)” value was 109% [at 15.6 µM]. For `CCNC1(C(N)=O)CCN(c2ncnc3c2nc(-c2ccccc2Cl)n3-c2ccc(Cl)cc2)CC1`, the Potency was 26.3 µM (active). For `CC(C(=O)O)c1ccc(-c2ccccc2)c(F)c1` (stereo not given), the “viability (% of control)” value was 99.6%. In the case of `O=c1[nH]cnc2[nH]ncc12`, the Potency is reported as 0.0013 µM (active). With `CC(C)(C)COc1ccc(-n2cc(C(=O)O)cn2)cc1C#N` the “viability (% of control)” value was 78.6%. With `NC(=O)Nc1cc(-c2cccc(F)c2)sc1C(=O)N[C@H]1CCCNC1` the Potency was 0.468 µM (active). For `NC(=O)c1ccc(N(C(N)=O)c2c(F)cccc2F)nc1-c1ccc(F)cc1F`, the “viability (% of control)” value was 107%. In the case of `CC(=O)NC[C@H]1CN(c2ccc(N3CCOCC3)c(F)c2)C(=O)O1`, the “viability (% of control)” value is reported as 110%. For `CN(C)CCC=C1c2ccccc2C=Cc2ccccc21`, the Potency was 16.6 µM (active). In the case of `NCC1CCC(C(=O)O)CC1` (stereo not given), the “viability (% of control)” value is reported as 102% [at 15.6 µM]. For `O=C(Nc1ccc([N+](=O)[O-])cc1Cl)c1cc(Cl)ccc1O`, the Potency was 1.05 µM (active). With `Fc1ccc(Cl)cc1-c1nc(Nc2ccncc2)c2nccnc2n1` the “viability (% of control)” value was 115%. In the case of `CNC(=O)c1ccc2c(C(=Nc3cccc(CN(C)C)c3)c3ccccc3)c(O)[nH]c2c1`, the Potency is reported as 20.9 µM (active). For `COC(c1ccccc1)(c1ccccc1)[C@H](Oc1nc(C)cc(C)n1)C(=O)O`, the “viability (% of control)” value was 94%. With `Cn1ccc2cc3c(cc21)CCN3C(=O)Nc1cccnc1` the “viability (% of control)” value was 104%. With `Cn1cncc1[C@@](N)(c1ccc(Cl)cc1)c1ccc2c(c1)c(-c1cccc(Cl)c1)cc(=O)n2C` the Potency was 0.0021 µM (active). With `COc1ncnc(NS(=O)(=O)c2ccc(N)cc2)c1OC` the “viability (% of control)” value was 108%. With `NCCc1cnc[nH]1` the “viability (% of control)” value was 101%. For `CC(C)Oc1cc(Nc2nc(N[C@@H](C)c3ccc(F)cn3)ncc2Cl)[nH]n1`, the Potency was 16.6 µM (active). With `CC(=O)SCC(Cc1ccccc1)C(=O)NCC(=O)OCc1ccccc1` (stereo not given) the “viability (% of control)” value was 103%. With `O=C(c1ccccc1)c1ccc2n1CCC2C(=O)O` (stereo not given) the “viability (% of control)” value was 87.5%. With `C=CC(=O)Nc1cccc(Nc2nc(Nc3ccc(Oc4ccnc(C(=O)NC)c4)cc3)ncc2F)c1` the Potency was 8.33 µM (active). For `Cc1nnc(NS(=O)(=O)c2ccc(N)cc2)s1`, the “viability (% of control)” value was 90.5%. With `Clc1ccc(C(Cn2ccnc2)OCc2ccc(Sc3ccccc3)cc2)c(Cl)c1` (stereo not given) the Potency was 20.9 µM (active).
